In the library only some 7.9% were active in any assay of this set; here they are far more common.
MCF10A rereplic: induces DNA re-replication in MCF 10a normal breast cells; AID 624296; MCF 10A DNA re-replication, Hoechst nuclear intensity, 48 h; 350,000 compounds, 2.9% hits; Potency, µM (top dose mostly 46.1 µM), without a hit: at the top dose activity, positive = re-replication, usual class: activators; further: % of control where 0% means no effect; nearly all actives have a fitted effect of over 50% in size
SW480 rerep: DNA re-replication induction in SW480 cells. SW480 DNA re-replication, Hoechst DNA content imaging, 48 h. Potency, µM (doses to about 46.1 µM), inactives show top-dose re-replication activation, hits mostly activators. 340,000 compounds, 1.8% hits. AID 624297; further: % of control where 0% means no effect; nearly all actives have a fitted effect of over 55% in size
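Treated cells incubate 48 hr (37 C, 5% CO2), are stained 40 min with Hoechst, and nuclear fluorescence is enumerated; a rise in nuclei with high DNA signal marks re-replication.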
HT1080 IDH1KD tx: toxicity to HT-1080 IDH1 knockdown cells (counter line) | Potency, µM (titrated, usually from 46.1 µM), for the others: at the highest dose activity, negative = toxicity, usual class: cytotoxic | HT-1080 IDH1 knockdown viability, ATP luminescence, 48 h | 360,000 compounds, 2% hits | AID 686971;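 further: 0% = DMSO wells and -100% = cell-free medium wells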
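Luminescent ATP read-out (CellTiter-Glo, 10 min at room temperature) after 48 h compound exposure at 37 °C gave viability of IDH1-knockdown HT-1080 cells. Activity was normalised to DMSO and cell-free wells, then fitted as concentration-response curves.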
HT1080NT lethal: kills 2HG-producing HT-1080-NT fibrosarcoma cells. HT-1080-NT fibrosarcoma viability, CellTiter-Glo ATP luminescence, 48 h. Potency, µM (titrated, usually from 46.1 µM), for inactives: at the top dose activity, negative = less viability, most hits filed as cytotoxic. 360,000 compounds, 1.6% hits. AID 686970;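 further: NT is the 2HG producing partner of a matched IDH1 knockdown line; 0% = DMSO-treated cells and -100% = media-only wells without cells; nearly all actives have a fitted effect of over 55% in size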
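750 cells/well, RPMI + 5% FBS; 2 h settle, compound pin-transfer, 48 h at 37 degrees C. CellTiter-Glo 10 min RT, luminescence. Normalized to DMSO and media-only wells.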
KB-3-1 cytotox: KB-3-1 parental cell cytotoxicity; 400,000 compounds, 1.4% hits; KB-3-1 viability, CellTiter-Glo ATP luminescence, 72 h; Potency, µM (doses to about 46.1 µM), most hits filed as cytotoxic; AID 1347075; further: on the % scale 0 is the no-effect control and ±100 the full control effect; nearly all actives have a fitted effect of over 60% in size
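Screening of KB-3-1 cells (DMEM, 10% FBS, phenol-red free) ran from lowest to highest compound concentration; after 72 h at 37 °C viability was read luminescently and curves fitted.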
KB-V1 cytotox: kills drug-selected multidrug resistant KB-V1 cells | KB-V1 MDR cells viability, CellTiter-Glo, 72 h | Potency, µM (top dose mostly 46.1 µM), actives largely listed as cytotoxic | 400,000 compounds, 3.4% hits; further: on the % scale 0 is the no-effect control and ±100 the full control effect; nearly all actives have a fitted effect of over 60% in size
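KB-V1 MDR subline cells in DMEM (phenol-red free, 10% FBS) exposed to compounds in qHTS concentration series for 72 h at 37 degrees C. Viability read by CellTiter-Glo luminescence; concentration-effect curves fitted after normalization and correction.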
* = called active by the depositor. The call rests on the fitted dose curve; in most records, active means well fitted curve in the direction sought with a large enough effect; inconclusive means small, poorly fitted or top-dose-only effect, or another doubt; inactive means no such curve, though single readings can be large; an effect the other way counts as inactive or inconclusive. Potency means the concentration at half of the fitted maximal effect.

Screening O=C(Nc1nc2ccc(S(=O)(=O)N3CCCC3)cc2s1)C1CCCCC1 returned MCF10A rereplic 10.3µM*, SW480 rerep 7.31µM*, HT1080 IDH1KD tx 14.6µM*, HT1080NT lethal 20.6µM*, KB-3-1 cytotox 2.59µM* and KB-V1 cytotox 3.66µM*.
Cc1ccccc1-c1noc(CSc2nnc(Cc3ccccc3)n2-c2ccc(F)cc2)n1 was read as KB-3-1 cytotox inactive and KB-V1 cytotox inconclusive.
`COc1ccc2c(c1)c1c(c(=O)n(Cc3ccccc3)c(=O)n1Cc1cccc(Cl)c1)n2C` gave KB-3-1 cytotox inactive and KB-V1 cytotox inactive.
Screening OC(c1ccccc1)c1nc(-c2cc(F)cc(F)c2)cs1 (stereo not given) returned HT1080 IDH1KD tx inconclusive, HT1080NT lethal inconclusive, KB-3-1 cytotox inactive and KB-V1 cytotox inactive.
Screening COCCCNCCCOc1ccc(C(C)(C)c2ccccc2)cc1 returned MCF10A rereplic 15.1%, SW480 rerep inconclusive, HT1080 IDH1KD tx 4.3%, HT1080NT lethal -8.7%, KB-3-1 cytotox inactive and KB-V1 cytotox inconclusive.
`CCCCCN=Cc1c(C)[nH]n(-c2nc3ccccc3s2)c1=O` gave MCF10A rereplic 17.8%, SW480 rerep 11.6%, HT1080 IDH1KD tx 5.01µM*, HT1080NT lethal 11.2µM*, KB-3-1 cytotox 2.59µM* and KB-V1 cytotox 2.31µM*.
CCOC(=O)C1=C(Nc2ccccc2)CC(C)(O)C(C(=O)OCC)C1c1ccc(Br)cc1 (stereo not given) was read as MCF10A rereplic 5.4%, SW480 rerep inconclusive, HT1080 IDH1KD tx -11.4%, HT1080NT lethal -0.6%, KB-3-1 cytotox inconclusive and KB-V1 cytotox 23.1µM*.
`CCOC(=O)C1=C(C)N=c2s/c(=C\c3ccc(OCC(=O)O)c(OC)c3)c(=O)n2C1c1ccc(OC)cc1` (stereo not given) gave MCF10A rereplic 23.1µM*, SW480 rerep -0.7%, HT1080 IDH1KD tx 1.7%, HT1080NT lethal 8.1%, KB-3-1 cytotox inactive and KB-V1 cytotox inactive.
For c1ccc2c(c1)ncn2CCCOc1ccc2c(c1)CCC2 the results were MCF10A rereplic inconclusive, SW480 rerep 26.2%, HT1080 IDH1KD tx inconclusive, HT1080NT lethal inconclusive, KB-3-1 cytotox inconclusive and KB-V1 cytotox 11.6µM*.
For O=C1C=CC(=O)N1c1cccc(-c2ccccc2)c1 the results were MCF10A rereplic 20.6µM*, SW480 rerep inconclusive, HT1080 IDH1KD tx inconclusive, HT1080NT lethal 20.6µM*, KB-3-1 cytotox inactive and KB-V1 cytotox inactive.
`Cc1ccc(S(=O)(=O)Nc2cc(-c3nn(C)c(=O)c4ccccc34)ccc2N2CCOCC2)cc1` gave MCF10A rereplic inconclusive, SW480 rerep 16.4µM*, HT1080 IDH1KD tx 10µM*, HT1080NT lethal inconclusive, KB-3-1 cytotox inactive and KB-V1 cytotox inactive.
`COc1ccccc1C(c1nnnn1C(C)(C)C)N1CCCc2ccccc21` (stereo not given) gave MCF10A rereplic -10.2%, SW480 rerep inconclusive, HT1080 IDH1KD tx 9.8%, HT1080NT lethal -2.2%, KB-3-1 cytotox inconclusive and KB-V1 cytotox 23.1µM*.
Screening CC(NC(=O)c1ccc2nc(CCc3ccccc3)oc2c1)c1ccccc1 (stereo not given) returned KB-3-1 cytotox inactive and KB-V1 cytotox inactive.
`CC1Cn2c(C(=O)NCc3cccc(Br)c3)cc3cccc(c32)S1` (stereo not given) gave KB-3-1 cytotox inactive and KB-V1 cytotox inactive.
For O=C(c1ccc2c(c1)N(Cc1ccccc1F)C(=O)c1ccccc1S2=O)N1CCCCC1 (stereo not given) the results were KB-3-1 cytotox inconclusive and KB-V1 cytotox inactive.
For O=C(NC(=S)Nc1ccccn1)c1cc(-c2ccccc2)nc2ccccc12 the results were MCF10A rereplic 7.7%, SW480 rerep inconclusive, HT1080 IDH1KD tx 0.5%, HT1080NT lethal -2.4%, KB-3-1 cytotox inactive and KB-V1 cytotox 16.4µM*.
COc1ccc(C(=O)Oc2c(Sc3ccc(C)cc3)c(C)nn2C(C)(C)C)c(OC)c1 was read as KB-3-1 cytotox inactive and KB-V1 cytotox inactive.
For COc1cccc(CNC(=O)C2CCN(S(=O)(=O)c3ccccc3)CC2)c1 the results were MCF10A rereplic 2.3%, SW480 rerep 1.2%, HT1080 IDH1KD tx 8.9%, HT1080NT lethal 15.1%, KB-3-1 cytotox inactive and KB-V1 cytotox 20.6µM*.
For CCCCCc1c(-c2cccc(OC)c2)ncn1CCc1ccccc1OC the results were HT1080 IDH1KD tx inconclusive, HT1080NT lethal 20.6µM*, KB-3-1 cytotox inconclusive and KB-V1 cytotox 16.4µM*.
For N#Cc1cccc(NC(=O)CSc2ccccc2)c1 the results were MCF10A rereplic 14.1%, SW480 rerep -6.4%, HT1080 IDH1KD tx 5.6%, HT1080NT lethal -17.0%, KB-3-1 cytotox inactive and KB-V1 cytotox inconclusive.
`COc1ccccc1-c1nnc(SCC(=O)NCc2c(C)c(Cl)cc(C(C)C)c2O)o1` gave MCF10A rereplic -3.9%, SW480 rerep -4.7%, HT1080 IDH1KD tx 15.8µM*, HT1080NT lethal inconclusive, KB-3-1 cytotox inactive and KB-V1 cytotox inconclusive.
For CCOc1ccc(NC(=O)C2CC(=O)N(c3ccc(C(C)C)cc3)C2)cc1 (stereo not given) the results were KB-3-1 cytotox inactive and KB-V1 cytotox inconclusive.
`CC(O)(c1cccnc1)c1nc(-c2ccc3ccccc3c2)cs1` (stereo not given) gave HT1080 IDH1KD tx inconclusive, HT1080NT lethal inconclusive, KB-3-1 cytotox inconclusive and KB-V1 cytotox 6.51µM*.
For COc1cccc(Cn2c(NCc3cccnc3)nc3c2c(=O)n(C)c(=O)n3C)c1 the results were MCF10A rereplic 1.6%, SW480 rerep -2.4%, HT1080 IDH1KD tx 5.17µM*, HT1080NT lethal 4.61µM*, KB-3-1 cytotox 3.66µM* and KB-V1 cytotox inactive.

Screens: PubChem BioAssay, National Center for Advancing Translational Sciences (NCATS)
